# Reference: PubChem BioAssay
# Values joined by “and” are separate entries in the source; they are usually repeats but may differ in a detail not shown here. Equal values may be shown once.
# Assay: probe aWnt5a binding to arrayed compounds – biochemical, biotinylated probe, 635/667 nm fluorescence, primary screen (AID 1113);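 note: score merges 667 nm fluorescence intensity with signal-to-noise per printed feature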
# Conditions: small-molecule microarray, higher = more signal
row,SMILES,composite z-score
1,C=C(C)C(=O)OC[C@@H]1CN2[C@@H](CC[C@@H](C)[C@@H]2c2ccc(Br)cc2)C(=O)O1,-0.109
2,CC(CO)N1C(=O)[C@@H]2C3C(=O)OCCC=C[C@H]3OC23C=CCN(Cn2nnc4ccccc42)C(=O)[C@@H]13 (stereo partly drawn),-0.25 and 0.0431
3,O=C(NN=C1C[C@@H](O)[C@@H](O)[C@@H]2[C@@H]3C(=O)N(Cc4ccc5c(c4)OCO5)C(=O)[C@@H]3CC[C@H]12)OCc1ccccc1,0.0718
4,COC(=O)[C@@]1(Cc2ccc(OC)cc2)[C@H]2c3cc(C(=O)N(C)C)n(Cc4ccc(O)c(OC)c4)c3C[C@H]2CN1C(=O)c1ccccc1,-0.208 and 0.201
5,O=C1NC(=O)C2C1C=CC(C(O)c1ccc([N+](=O)[O-])cc1)N2Nc1ccc(Cl)cc1Cl (stereo not drawn),-0.0566 and 0.0775
6,CC(C)=CCCC(C)=CCON=C1C[C@@H](O)[C@@H](O)[C@@H]2[C@@H]3C(=O)N([C@@H](C)c4ccccc4)C(=O)[C@@H]3CC[C@H]12,-0.0644
7,COC(=O)C1=C(C)N(Cc2ccccc2)C2=C3C(=O)CCC[C@@H]3[C@@](O)(C(=O)OC)C(=O)N2[C@@H]1c1ccccc1,-0.144 and -0.0185
8,CCCC[C@@H]1CN2[C@@H](CC[C@@H](C)[C@@H]2c2ccc(Br)cc2)C(=O)O1,-0.152 and -0.13
9,CCN1C(=O)[C@H]2[C@H]3[C@H](O)[C@H](O)CC(=NOC)[C@@H]3CC[C@H]2C1=O,-0.147
10,CC(C)OC(=O)C=C1C[C@@H](c2cccc(C(F)(F)F)c2)O[C@@H](c2cccc(C(F)(F)F)c2)O1,0.0433 and -0.218
11,CC(C)=NO[C@@H](C)c1cc(-c2c(C)cc(C)cc2C)no1,-0.152
12,C=CCN(C(=O)C1N(CCOCCO)C(=O)C2C(C(=O)O)C3C=CC21O3)c1ccc(OC)cc1 (stereo not drawn),-0.2 and -0.214
13,C=CCN(C(=O)C(c1cccs1)N(CCOCCO)C(=O)/C=C\C(=O)O)c1ccc(OC)cc1 (stereo not drawn),-0.214 and -0.232
14,C=CCN(Cc1ccccc1)C(=O)C(c1cccs1)N(C(=O)/C=C\C(=O)O)c1ccc(CCO)cc1 (stereo not drawn),-0.243 and -0.252

# Assay: probe aShh binding to arrayed compounds – biochemical, biotinylated probe, 635/667 nm fluorescence, primary screen (AID 1114);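 note: probe is biotin-labelled aShh protein from a stem cell growth factor screen; measures binding of labelled protein to compounds printed on the slide; score merges feature fluorescence at 667 nm with signal-to-noise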
# Conditions: small-molecule microarray, higher = more signal
row,SMILES,composite z-score
1,CC(CO)N1C(=O)[C@@H]2C3C(=O)OCCC=C[C@H]3OC23C=CCN(CCN2CCOCC2)C(=O)[C@@H]13 (stereo partly drawn),0.0278 and 0.214
2,COC(=O)C1=C(C)N(Cc2ccccc2)C2=C(C(C)=O)[C@H](c3ccccc3)[C@@](O)(C(=O)OC)C(=O)N2[C@@H]1c1ccccc1,0.151 and -0.0146
3,CC(C)=NOC[C@@H](O)COCc1ccco1,-0.138
4,C[C@@H]1CC[C@H]2C(=O)NC[C@@H](O)CN2[C@H]1c1ccc(Br)cc1,-0.138 and 0.235
5,CCOC(=O)[C@@H]1CC2O[C@]23C[C@@H]1C(=O)N1CCC[C@@H]1[C@H]3O[Si](C)(C)C(C)(C)C (stereo partly drawn),-0.299 and -0.197
6,C[N+](C)(C)CCCCNC(=O)[C@H]1C[C@H]2C(=O)N[C@@H](CCCC[N+](C)(C)C)C(=O)N2[C@H]1c1ccc(O)cc1,-0.0011 and -0.0709
7,CC(C)[Si]1(C(C)C)OCc2cc(CCCc3cc4c(c(CCc5ccccc5)n3)[Si](C(C)C)(C(C)C)OC4)nc(CCc3ccccc3)c21,-0.27 and 0.0141
8,COC(=O)C1=C(C)N(Cc2ccccc2)C2=C3C(=O)N(c4ccccc4)C(=O)[C@@H]3[C@@](O)(C(=O)OC)C(=O)N2[C@@H]1c1ccccc1,0.151 and 0.318
9,CO[C@H]1COC(=O)CC=C[C@H](C)[C@H](OC)COC(=O)[C@@H](C)COC(=O)CC=C[C@@H]1C,-0.304 and 0.0899
10,C=CCN(C(=O)C1N(c2ccc(CCO)cc2)C(=O)C2C(C(=O)O)C3C=CC21O3)c1ccc(OC)cc1 (stereo not drawn),0.0899 and -0.239
11,COC(=O)[C@@]1(Cc2ccc(F)cc2)[C@H]2c3cc(C(=O)N4CCCC4)n(Cc4c(CO)[nH]cc(C)c4=O)c3C[C@H]2CN1C(=O)c1ccccc1,2.2 and 0.182
12,CC(CO)N1C(=O)[C@@H]2C3C(=O)OCCC=C[C@H]3OC23C=CCN(c2ccc(Cl)cc2)C(=O)[C@@H]13 (stereo partly drawn),-0.19 and -0.0035
13,C=CCN(CCCC)C(=O)C(c1cccs1)N(C(=O)/C=C\C(=O)O)c1c(Cl)cccc1CO (stereo not drawn),-0.0769 and -0.221
14,CCOC(=O)C[C@H]1[C@H](OC(=O)c2ccccc2-c2ccccc2)[C@@H](NC(=O)c2ccccc2)c2cc(OCCCO)ccc2N1C(=O)c1ccc2ccccc2n1,-0.2 and 0.0078
15,C=CCN(C(=O)C1N(c2c(Cl)cccc2CO)C(=O)C2C(C(=O)O)C3C=CC21O3)C(C)(C)C (stereo not drawn),-0.544 and -0.123
16,C#CCCCON=C1C[C@@H](O)[C@@H](O)[C@@H]2[C@@H]3C(=O)N(C4CCCCC4)C(=O)[C@@H]3CC[C@H]12,-0.0177
17,C=CCN(CCCC)C(=O)C1N(c2ccc(CCO)cc2)C(=O)C2C(C(=O)O)C3C=CC21O3 (stereo not drawn),0.0796 and 0.292
18,C=CCN(C(=O)C1N(c2c(Cl)cccc2CO)C(=O)C2C(C(=O)O)C3C=CC21O3)c1ccc(OC)cc1 (stereo not drawn),-0.487 and -0.336
19,CON(C)C(=O)c1nnc2c3ccccc3n(S(=O)(=O)c3ccc(C)cc3)c2n1,-0.223 and 0.0022
20,CCCC[C@@H]1CN2[C@H](c3ccc(Br)cc3)[C@@H](C)CC[C@H]2C(=O)O1,-0.273 and -0.138

row,SMILES,composite z-score
1,C=CCN(CCCCC)C(=O)C1N(c2ccc(CCO)cc2)C(=O)C2C(C(=O)O)C3C=CC21O3 (stereo not drawn),-0.0769 and -0.0866
2,C=CCN(Cc1ccccc1)C(=O)C1N(C(C)(C)CO)C(=O)C2C(C(=O)O)C3C=CC21O3 (stereo not drawn),-0.138 and -0.206
3,O=C1C[C@]2(c3ccc([N+](=O)[O-])cc3)C(=O)N(Cc3ccccc3)c3cc(CO)ccc3[C@H]2N1C1CCCCC1,0.0611 and 0.393
4,C=CCN(Cc1ccccc1)C(=O)C(c1cccs1)N(C(=O)/C=C\C(=O)O)c1c(Cl)cccc1CO (stereo not drawn),-0.212 and -0.366
5,CCOC(=O)c1ccc(NC(=O)O[C@H]2[C@H](OC(=O)Nc3ccccc3)[C@@H](OC(=O)Nc3ccccc3)[C@@H](OC)O[C@@H]2CO)cc1,0.613 and 0.204
6,C=C(C)C(=O)OC[C@@H]1CN2[C@@H](CC[C@@H](C)[C@@H]2c2ccc(Br)cc2)C(=O)O1,0.0684
7,CC(CO)N1C(=O)[C@@H]2C3C(=O)OCCC=C[C@H]3OC23C=CCN(Cn2nnc4ccccc42)C(=O)[C@@H]13 (stereo partly drawn),-0.474 and 0.0062
8,O=C(NN=C1C[C@@H](O)[C@@H](O)[C@@H]2[C@@H]3C(=O)N(Cc4ccc5c(c4)OCO5)C(=O)[C@@H]3CC[C@H]12)OCc1ccccc1,0.0796
9,COC(=O)[C@@]1(Cc2ccc(OC)cc2)[C@H]2c3cc(C(=O)N(C)C)n(Cc4ccc(O)c(OC)c4)c3C[C@H]2CN1C(=O)c1ccccc1,-0.374 and 0.632
10,O=C1NC(=O)C2C1C=CC(C(O)c1ccc([N+](=O)[O-])cc1)N2Nc1ccc(Cl)cc1Cl (stereo not drawn),0.0326 and -0.241
11,CC(C)=CCCC(C)=CCON=C1C[C@@H](O)[C@@H](O)[C@@H]2[C@@H]3C(=O)N([C@@H](C)c4ccccc4)C(=O)[C@@H]3CC[C@H]12,0.265
12,COC(=O)C1=C(C)N(Cc2ccccc2)C2=C3C(=O)CCC[C@@H]3[C@@](O)(C(=O)OC)C(=O)N2[C@@H]1c1ccccc1,-0.182 and 0.187
13,CCCC[C@@H]1CN2[C@@H](CC[C@@H](C)[C@@H]2c2ccc(Br)cc2)C(=O)O1,0.0756 and -0.0553
14,CCN1C(=O)[C@H]2[C@H]3[C@H](O)[C@H](O)CC(=NOC)[C@@H]3CC[C@H]2C1=O,0.13
15,CC(C)OC(=O)C=C1C[C@@H](c2cccc(C(F)(F)F)c2)O[C@@H](c2cccc(C(F)(F)F)c2)O1,0.04 and -0.162
16,CC(C)=NO[C@@H](C)c1cc(-c2c(C)cc(C)cc2C)no1,0.0899
17,C=CCN(C(=O)C1N(CCOCCO)C(=O)C2C(C(=O)O)C3C=CC21O3)c1ccc(OC)cc1 (stereo not drawn),-0.221 and -0.195
18,C=CCN(C(=O)C(c1cccs1)N(CCOCCO)C(=O)/C=C\C(=O)O)c1ccc(OC)cc1 (stereo not drawn),-0.291 and -0.138
19,C=CCN(Cc1ccccc1)C(=O)C(c1cccs1)N(C(=O)/C=C\C(=O)O)c1ccc(CCO)cc1 (stereo not drawn),-0.221 and -0.138
